Experimental findings from PubChem BioAssay (EPA / NIEHS) are described below.

Settings in all cases: mRNA level, 48 h; actives raise or lower the signal
Read-out in assay [1]: Cytochrome P450 7A1 (Homo sapiens) (UniProt P22680)
As to the kind of experiment: LTEA_HepaRG_CYP7A1: Life Technologies and Expression Analysis (LTEA) Assay for Cytochrome P450 7A1 (CYP7A1) using HepaRG (AID 2283496). The essentials: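 HepaRG, 48 h exposure, 8-pt half-log series from 100 uM, 0.5% DMSO vehicle, duplicates. Readout: TaqMan qRT-PCR mRNA vs three housekeeping genes; bidirectional curve fit against DMSO baseline.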

Read-out in assay [2]: Glutathione S-Transferase (GSTA2), GSTA2 (gene 2939)
The assay is described as follows: LTEA_HepaRG_GSTA2: Life Technologies and Expression Analysis (LTEA) Assay for Glutathione S-Transferase (GSTA2) using HepaRG (AID 2283497). The essentials: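 GSTA2 transcript levels came from Fluidigm TaqMan qRT-PCR normalized to three housekeeping genes, fitted in both directions against DMSO. HepaRG cultures received chemicals for 48 h in serum-free induction medium (0.5% DMSO), 8 half-log concentrations up to 100 uM, duplicate.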

Read-out in assay [3]: growth arrest and DNA damage 45 (GADD45G), GADD45G (gene 10912)
The assay is described as follows: LTEA_HepaRG_GADD45G: Life Technologies and Expression Analysis (LTEA) Assay for growth arrest and DNA damage 45 (GADD45G) using HepaRG (AID 2283499). The essentials: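 GADD45G transcript level by qRT-PCR (housekeeping-normalized: ACTB, GAPDH, POLR2A) after 48 h chemical treatment of a single HepaRG lot in serum-free induction medium; eight-point half-log series up to 100 uM in 0.5% DMSO, duplicates, up- or down-regulation scored.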

Read-out in assay [4]: Glutamate-cysteine ligase regulatory (GCLM), GCLM (gene 2730)
As to the kind of experiment: LTEA_HepaRG_GCLM: Life Technologies and Expression Analysis (LTEA) Assay for Glutamate-cysteine ligase regulatory (GCLM) using HepaRG (AID 2283500). In short, it runs like this: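 GCLM expression quantified by qRT-PCR, normalized to three housekeeping genes, after 48 h chemical treatment of HepaRG cells in duplicate at 8 concentrations (top 100 uM, half-log steps, 0.5% DMSO). Changes fitted both directions against vehicle.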

Read-out in assay [5]: Glutathione S-transferase M3 (GSTM3), GSTM3 (gene 2947)
As to the kind of experiment: LTEA_HepaRG_GSTM3: Life Technologies and Expression Analysis (LTEA) Assay for Glutathione S-transferase M3 (GSTM3) using HepaRG (AID 2283501). In short, it runs like this:
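GSTM3 transcript levels came from Fluidigm TaqMan qRT-PCR normalized to three housekeeping genes, fitted in both directions against DMSO. HepaRG cultures received chemicals for 48 h in serum-free induction medium (0.5% DMSO), 8 half-log concentrations up to 100 uM, duplicate.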

Read-out in assay [6]: Heat shock 70 kDa protein 1 (HSPA1A), gene 3303
The assay is described as follows: LTEA_HepaRG_HSPA1A: Life Technologies and Expression Analysis (LTEA) Assay for Heat shock 70 kDa protein 1 (HSPA1A) using HepaRG (AID 2283502). The essentials:
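HSPA1A expression measured by qRT-PCR with ACTB/GAPDH/POLR2A normalization; curves fitted in both directions relative to DMSO vehicle. Exposure: 48 h in HepaRG cells, duplicate 8-point half-log series from 100 uM, 0.5% DMSO, serum-free induction medium.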

Read-out in assay [7]: Hypoxia-inducible factor 1-alpha (Homo sapiens) (UniProt Q16665)
The assay is described as follows: LTEA_HepaRG_HIF1A: Life Technologies and Expression Analysis (LTEA) Assay for Hypoxia-inducible factor 1 (HIF1A) Trancription factor using HepaRG (AID 2283503). The essentials: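 HIF1A transcript level read by qRT-PCR (ACTB, GAPDH, POLR2A normalization) after 48 h chemical exposure of HepaRG cultures. Eight half-log concentrations, top 100 uM, 0.5% DMSO vehicle, duplicates; bidirectional curve fit against DMSO baseline.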

Read-out in assay [8]: 3-Hydroxy-3-Methylglutaryl-CoA Synthase 2 (HMGCS2), HMGCS2 (gene 3158)
The assay is described as follows: LTEA_HepaRG_HMGCS2: Life Technologies and Expression Analysis (LTEA) Assay for 3-Hydroxy-3-Methylglutaryl-CoA Synthase 2 (HMGCS2) using HepaRG (AID 2283504). In short, it runs like this: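 Readout is HMGCS2 transcript by qRT-PCR, housekeeping-normalised (ACTB/GAPDH/POLR2A) and fitted bidirectionally against 0.5% DMSO. Differentiated HepaRG cells received chemicals 48 h, duplicate wells, eight half-log concentrations topping at 100 uM.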

Read-out in the next assay: HGF (gene 3082)
The assay is described as follows: LTEA_HepaRG_HGF: Life Technologies and Expression Analysis (LTEA) Assay for Hepatocyte Growth Facto (HGF) using HepaRG (AID 2283505). In short, it runs like this:
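HGF transcript was quantified by TaqMan qRT-PCR against three housekeeping genes after 48 h treatment of HepaRG cells. Exposure ran in duplicate over eight half-log steps topping at 100 uM in 0.5% DMSO vehicle.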

Read-out in assay [9]: Insulin Like Growth Factor 1 (IGF1), IGF1 (gene 3479)
The assay is described as follows: LTEA_HepaRG_IGF1: Life Technologies and Expression Analysis (LTEA) Assay for Insulin Like Growth Factor 1 (IGF1) using HepaRG (AID 2283506). The essentials: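 Expression measured by TaqMan qRT-PCR on a Fluidigm array, with three housekeeping genes for normalisation, after 48 h treatment of HepaRG cells. Top concentration 100 uM with half-log steps, 0.5% DMSO vehicle, bidirectional fit.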

Read-out in assay [10]: Intercellular Adhesion Molecule 1 (ICAM1), ICAM1 (gene 3383)
As to the kind of experiment: LTEA_HepaRG_ICAM1: Life Technologies and Expression Analysis (LTEA) Assay for Intercellular Adhesion Molecule 1 (ICAM1) using HepaRG (AID 2283507). The essentials: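 ICAM1 transcript levels measured by qRT-PCR, normalized to three housekeeping genes (ACTB, GAPDH, POLR2A), after 48 h chemical exposure of HepaRG cells. Duplicate eight-point half-log series from 100 uM in 0.5% DMSO; gain or loss fitted against vehicle.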

Read-out in assay [11]: Insulin-like growth factor-binding protein 1 (IGFBP1), IGFBP1 (gene 3484)
As to the kind of experiment: LTEA_HepaRG_IGFBP1: Life Technologies and Expression Analysis (LTEA) Assay for Insulin-like growth factor-binding protein 1 (IGFBP1) using HepaRG (AID 2283508). The essentials:
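Read-out is qRT-PCR transcript level normalized to three housekeeping genes, fitted in both directions against 0.5% DMSO. Differentiated HepaRG cells received eight half-log concentrations (top 100 uM) in duplicate for 48 h in serum-free induction medium.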

Read-out in assay [12]: Interleukin 6 Receptor (IL6R), IL6R (gene 3570)
As to the kind of experiment: LTEA_HepaRG_IL6R: Life Technologies and Expression Analysis (LTEA) Assay for Interleukin 6 Receptor (IL6R) using HepaRG (AID 2283510).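 For AC50: differentiated human HepaRG liver cells in serum-free induction medium.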 In short, it runs like this: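 IL6R transcript level by qRT-PCR after 48 h chemical exposure (8-point, half-log, max 100 uM, 0.5% DMSO vehicle) of HepaRG cells in serum-free induction medium. Normalized to three housekeeping genes; curves fitted in both directions relative to DMSO.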

Read-out in assay [13]: Potassium channel subfamily K member 1 (KCNK1), KCNK1 (gene 3775)
As to the kind of experiment: LTEA_HepaRG_KCNK1: Life Technologies and Expression Analysis (LTEA) Assay for Potassium channel subfamily K member 1 (KCNK1) using HepaRG (AID 2283511). In short, it runs like this:
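KCNK1 transcript measured by TaqMan qRT-PCR against three housekeeping genes, after HepaRG cells were treated 48 h with eight half-log concentrations (top 100 uM, 0.5% DMSO). Curves fitted bidirectionally relative to vehicle.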

Read-out in assay [14]: Keratin 19 (KRT19), KRT19 (gene 3880)
As to the kind of experiment: LTEA_HepaRG_KRT19: Life Technologies and Expression Analysis (LTEA) Assay for Keratin 19 (KRT19) using HepaRG (AID 2283512). The essentials: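 KRT19 transcript measured by TaqMan qRT-PCR, referenced to three housekeeping genes, after HepaRG cells received test chemicals for 48 h. Eight half-log concentrations, top 100 uM, 0.5% DMSO vehicle; increases and decreases both fitted.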

Read-out in assay [15]: JUN Transcription Factor, JUN (gene 3725)
As to the kind of experiment: LTEA_HepaRG_JUN: Life Technologies and Expression Analysis (LTEA) Assay for JUN Transcription Factor using HepaRG (AID 2283513). In short, it runs like this:
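mRNA measured by TaqMan qRT-PCR after 48 h chemical exposure of HepaRG cultures; normalization to three housekeeping genes. Duplicate eight-point half-log curves from 100 uM in 0.5% DMSO; gain or loss fitted against DMSO baseline.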

Read-out in assay [16]: Lipase C (LIPC), LIPC (gene 3990)
As to the kind of experiment: LTEA_HepaRG_LIPC: Life Technologies and Expression Analysis (LTEA) Assay for Lipase C (LIPC) using HepaRG (AID 2283514). In short, it runs like this: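 LIPC expression was quantified by qRT-PCR against three housekeeping genes (ACTB, GAPDH, POLR2A). Differentiated human HepaRG cells received eight half-log doses (top 100 uM, 0.5% DMSO) in duplicate for 48 h; fitting bidirectional relative to DMSO.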

Read-out in assay [17]: Lipoprotein lipase (LPL), LPL (gene 4023)
As to the kind of experiment: LTEA_HepaRG_LPL: Life Technologies and Expression Analysis (LTEA) Assay for Lipoprotein lipase (LPL) using HepaRG (AID 2283515). The essentials:
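LPL transcript levels quantified by TaqMan qRT-PCR against three housekeeping genes after 48 h chemical treatment of HepaRG cells. Eight-point half-log series from 100 uM in 0.5% DMSO, tested in duplicate; bidirectional fitting versus vehicle.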

Read-out in assay [18]: Glutamate-cysteine ligase catalytic (GCLC), GCLC (gene 2729)
As to the kind of experiment: LTEA_HepaRG_GCLC: Life Technologies and Expression Analysis (LTEA) Assay for Glutamate-cysteine ligase catalytic (GCLC) using HepaRG (AID 2283498). In short, it runs like this:
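Expression by TaqMan qRT-PCR, normalized to three housekeeping genes (ACTB, GAPDH, POLR2A), with up- or down-regulation fitted against DMSO. HepaRG cells dosed in duplicate for 48 h with 8 half-log concentrations up to 100 uM, vehicle 0.5% DMSO.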

Read-out in assay [19]: Interleukin 6 (IL6), IL6 (gene 3569)
As to the kind of experiment: LTEA_HepaRG_IL6: Life Technologies and Expression Analysis (LTEA) Assay for Interleukin 6 (IL6) using HepaRG (AID 2283509). The essentials:
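Transcript levels, normalized to three housekeeping genes, were quantified by qRT-PCR after 48 h chemical treatment of HepaRG cells. Eight-point half-log series from 100 uM in 0.5% DMSO, duplicates. Fitted both directions against DMSO baseline.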

Activity calls are given as the source filed them. Rule for the calls: active = hit-call score of the fitted dose curve at least 0.9, where 1 is the maximum; inactive = score below 0.9.

Chain of Hypoxia-inducible factor 1-alpha (Homo sapiens) (Q16665 whole entry, looked up): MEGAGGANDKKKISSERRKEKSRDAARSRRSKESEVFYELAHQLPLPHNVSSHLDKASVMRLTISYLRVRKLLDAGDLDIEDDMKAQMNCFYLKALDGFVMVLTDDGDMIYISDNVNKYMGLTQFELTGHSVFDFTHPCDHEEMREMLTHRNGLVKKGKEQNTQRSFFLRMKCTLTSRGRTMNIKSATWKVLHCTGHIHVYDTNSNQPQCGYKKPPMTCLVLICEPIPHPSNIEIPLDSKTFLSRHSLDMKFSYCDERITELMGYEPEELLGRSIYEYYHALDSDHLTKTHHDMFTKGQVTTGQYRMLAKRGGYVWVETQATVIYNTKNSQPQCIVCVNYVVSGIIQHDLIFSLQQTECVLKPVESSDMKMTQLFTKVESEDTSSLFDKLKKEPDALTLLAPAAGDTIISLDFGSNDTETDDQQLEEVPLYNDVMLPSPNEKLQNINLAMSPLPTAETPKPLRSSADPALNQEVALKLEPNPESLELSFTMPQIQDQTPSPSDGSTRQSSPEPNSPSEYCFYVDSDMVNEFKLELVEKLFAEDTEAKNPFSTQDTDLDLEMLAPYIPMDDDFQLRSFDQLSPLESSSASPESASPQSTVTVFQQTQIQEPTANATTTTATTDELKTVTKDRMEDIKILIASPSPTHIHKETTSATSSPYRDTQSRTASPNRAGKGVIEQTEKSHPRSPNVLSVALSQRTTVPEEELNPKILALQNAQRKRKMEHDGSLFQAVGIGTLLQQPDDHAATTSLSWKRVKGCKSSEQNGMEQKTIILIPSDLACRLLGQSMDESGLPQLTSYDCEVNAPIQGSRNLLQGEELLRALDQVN

`CCCCCCOC(=O)CC(CC(=O)OCCCCCC)(OC(=O)CCC)C(=O)OCCCCCC`: the call in assay [1], in assay [2], in [3], in [4], in assay [5] and in [6] was inactive. Further, the call (in assay [7]; in assay [8]; with HGF (gene 3082); in assay [9]; in assay [10]; in assay [11]) was inactive. For the same molecule, the outcome in assay [12], in [13], in assay [14], in [15], in assay [16] and in [17] was inactive.

In the case of `CCCCCOC(C)=O`, the result in assay [1], in assay [2], in [18], in assay [3], in assay [4] and in assay [6] was inactive. The molecule was called inactive (in assay [7]; in [8]; with HGF (gene 3082); in assay [9]; in assay [10]; in assay [11]). The molecule was classed as inactive in assay [12], in [13], in assay [14], in assay [15], in assay [16] and in assay [17].

With `C[C@]12C=CC(=O)C=C1CC[C@H]1[C@@H]3C[C@@H](O)[C@](O)(C(=O)CO)[C@@]3(C)C[C@H](O)[C@@]12F`, the result in assay [1], in assay [2], in assay [18], in assay [3], in assay [4] and in assay [6] was inactive. Further, the call (in assay [7]; in assay [8]; in the assay with HGF (gene 3082); in assay [9]; in assay [10]; in assay [11]) was inactive. For the same molecule, the result in [19], in [12], in assay [13], in [14], in assay [15] and in assay [16] was inactive. For the same molecule, the result in assay [17] was inactive.

Broadly, the AC50 is the concentration giving half of the maximal activity seen. Take `Cc1nccn1-c1ccc(Sc2cccc(C3(C(N)=O)CCOCC3)c2)cc1`: the AC50 in assay [1] was 15.1 µM (active); in assay [2], 10.7 µM (active); in [3], 4.69 µM (active); in assay [4], 7.4 µM (active); in assay [5], 23.8 µM (active); in [8], 11 µM (active). Moreover, the AC50 with HGF (gene 3082) was 20.6 µM (active); in assay [9], 7.82 µM (active); in assay [10], 10.7 µM (active); in assay [11], 9.01 µM (active); in assay [12], 13.1 µM (active); in [14], 6.52 µM (active). Further, the AC50 in assay [15] is 19.4 µM (active); in assay [16] it was 12.2 µM (active); in assay [17] it was 0.913 µM (active). The call in [18], in assay [6], in assay [7], in assay [19] and in assay [13] was inactive.
